Assay results from PubChem BioAssay AID2314 (National Center for Advancing Translational Sciences (NCATS), 2010).
Where “and” joins values, the source holds several entries; their conditions need not be identical. Identical values can stand only once. Out of some 300,000 compounds screened, about 37,000 (12%) were called active. Cut-off read from the data, not from the text of the source: active = max response mostly above about 13% (no sharp cut-off); inactive = mostly below about 14%. This excerpt belongs to a sample that is enriched for actives.

test: Cycloheximide Counterscreen for Small Molecule Inhibitors of Shiga Toxin; conditions: cell reporter, cycloheximide protein synthesis inhibition counterscreen; active compounds read high; note: read at 38.3 µM for the half of the compounds with a filed dose; 0% is about no effect

Structure (SMILES) | max response
CC(C)C(=O)NCc1cc(-c2ccc(Cl)cc2)no1 | 8.48% (inactive)
S=C1NC(c2ccccc2)=NCN1c1ccc(Br)cc1 | 11.3% (inactive)
CC1CCN(C(=O)CN(c2ccc(Oc3ccccc3)cc2)S(C)(=O)=O)CC1 | 0.761% (inactive)
CCOC(=O)C1(Cc2ccccc2C)CCCN(C(=O)CCc2c(C)noc2C)C1 (stereo unspecified) | 9.83% (inactive)
Cc1nonc1NC(=O)c1oc2ccccc2c1C | 35.8% (active)
COc1cccc(COc2ccc(N(C)S(=O)(=O)c3ccccc3)cc2)c1 | -0.489% (inactive)
Cc1cccc(NC(=O)c2ccc3c(=O)n(CC4CCCO4)c(=S)[nH]c3c2)c1 (stereo unspecified) | 10.1% (inactive)
COc1ccc(NC(=O)C(C)N2c3cccc4cccc(c34)S2(=O)=O)c(OC)c1 (stereo unspecified) | -5.29% (inactive)
CCCN1C2=C(C(=O)CCC2)C(c2ccc(O)c(Br)c2)C2=C1CCCC2=O | -1.08% (inactive)
CC(C(=O)N=Nc1c(O)n(C)c2ccc(Br)cc12)n1cnc2ccccc2c1=O (stereo unspecified) | 1.79% (inactive)
COc1ccccc1N1CCN(C(=O)c2cc(-c3ccc(Cl)c(Cl)c3)on2)CC1 | -1.8% (inactive)
O=C(Nc1cccnc1Cl)c1cc(-c2cccc(Cl)c2)on1 | -5.45% (inactive)
CCOC(=O)C1CCN(S(=O)(=O)c2c(C)noc2C)CC1 | -1.8% (inactive)
COc1ccc(C(=O)ON=C2c3ccccc3-c3ccccc32)cc1OC | -2.66% (inactive)
COc1ccc(N2C(=O)C(CC(=O)Nc3ccc(F)cc3)N(CCc3cccs3)C2=O)cc1 (stereo unspecified) | 8.62% (inactive)
O=C1N/C(=C/c2cccs2)C(=O)N1Cc1ccc(F)cc1 | -5.73% (inactive)
Cc1cc(Cl)c2oc(C(=O)N3CCC(O)(c4ccccc4)CC3)c(C)c2c1 | 4.04% (inactive)
COc1cccc(C(O)c2nc3ccccc3n2C)c1 (stereo unspecified) | -2.8% (inactive)
Cc1occc1C(=O)NC1CCCN(Cc2ccc(CC(C)C)cc2)C1 (stereo unspecified) | 9.49% (inactive)
Cn1c(=NC(=O)CSCC(=O)N2CCOCC2)sc2ccccc21 | 11% (inactive)
Cc1nc(C(=O)NCc2ccccc2)sc1C1(C)CC(c2cccnc2)=NO1 (stereo unspecified) | -3.23% (inactive)
COc1cc2c(cc1OC)CN(C(=O)c1cc(S(=O)(=O)N3CCCCC3)ccc1Cl)CC2 | 11.1% (inactive)
O=C(NCCCn1ccnc1)c1cc2c(s1)CCCC2 | -2.62% (inactive)
COCc1cc(=O)[nH]c(SC)n1 | -3.39% (inactive)

Structure (SMILES) | max response
COc1ccccc1OCCOc1ccc(/C=C2\C(=N)N3N=C(C)SC3=NC2=O)cc1 | -1.22% (inactive)
COc1cc(C)c(C)cc1S(=O)(=O)N1CCCc2ccccc21 | 17.6% (active)
COc1ccc(C2CC(c3ccccc3)=NN2C(=O)c2ccc(Cl)c([N+](=O)[O-])c2)cc1 (stereo unspecified) | 12.9% (inactive)
CC1(C)C(C=C(Cl)Cl)C1C(=O)NC(O)C(=O)c1ccccc1 (stereo unspecified) | -3.63% (inactive)
CC(NC(=O)COC(=O)c1ccc2c(c1)OCO2)c1ccccc1 (stereo unspecified) | 7.94% (inactive)
COCCn1c(-c2ccc(OC)c(OC)c2)nc2ccccc21 | 18.4% (active)
Cc1ccc(-c2cc(C(=O)NCc3cn(C)nc3C)c3cc(Br)ccc3n2)cc1 | 13.1% (active)
CC(=O)c1c(C)[nH]c(C(=O)Nc2cc(S(=O)(=O)N(C)C)ccc2C)c1C | 6.78% (inactive)
CC(C)(CCl)C(=O)Nc1ccc(Sc2ccc(F)cc2)cc1 | 31% (active)
Cc1ccc(Cn2c(C)c3cnn(CC(=O)NCc4ccccn4)c(=O)c3c2C)cc1 | -3.46% (inactive)
COc1ccc(CCN2C(=O)C(C)=C(C)C2=O)cc1OC | 1.83% (inactive)
COc1ccc(Cn2c(=S)[nH]c3cc(C(=O)N4CCCCC4)ccc3c2=O)cc1 | -3.34% (inactive)
CN(C)[C@@H]1C(=O)C(C(N)=O)=C(O)[C@@]2(O)C(=O)C3=C(O)c4c(O)ccc(Cl)c4[C@@H](O)[C@H]3C[C@@H]12 | 3.73% (inactive)
NS(=O)(=O)c1ccc(Nc2nc(-c3ccccc3)cs2)cc1 | 18.5% (inactive)
COc1cc(OC)c2ccc(=O)oc2c1C(CCN1CCN(c2ccccc2)CC1)c1ccc2c(c1)OCO2 (stereo unspecified) | 1.12% (inactive) and 1.78% (inactive)
O=C(CC1SCCNC1=O)Nc1ccc(Cl)c(Cl)c1 (stereo unspecified) | 17.5% (inactive)
COc1ccc(NC(=O)c2cn(-c3ccccc3)nc2SC)cc1 | 15.2% (active)
CC(NC(=O)c1cccc2ccccc12)c1ccc2c(c1)CCCC2 (stereo unspecified) | -1.47% (inactive)
C=CCSc1nsc(NC(=O)Nc2cccc(C(C)=O)c2)n1 | 15.7% (active)
CCCCc1nc2cc(C(=O)NCCc3cnn(C)c3)ccc2o1 | 38.8% (active)
COc1cccc(/C=C2\C=C(c3ccc(C)cc3)OC2=O)c1OC(C)=O | 1.6% (inactive)
CCc1nnc(NC(=O)CCCSc2nc3ccccc3[nH]2)s1 | -1.42% (inactive)
O=c1ccc2cc(S(=O)(=O)Nc3ccccc3F)ccc2o1 | -3.48% (inactive)
O=C(Cc1cccs1)Nc1cccc(-c2nc3ccccc3[nH]2)c1 | 11.5% (inactive)

Structure (SMILES) | max response
O=C(O)c1ccc2c(=O)n3c(nc2c1)/C(=C/c1ccc(Cl)c([N+](=O)[O-])c1)CC3 | -1.06% (inactive)
Cc1ccc(SC(=O)COc2ccc(C)c(C)c2)cc1 | -5.87% (inactive)
CCC1=C(OC(=O)N(CC)CC)N2C(=O)OC(=NCCc3c[nH]c4ccccc34)[C@]2(C)[C@H]2C1=CC[C@H]1C(=O)N(CC)C(=O)[C@H]12 | -4.31% (inactive)
CC(C)c1ccc(NC(=O)C2CCCN(S(=O)(=O)c3cccnc3)C2)cc1 (stereo unspecified) | 5.83% (inactive)
O=S(=O)(c1ccccc1)c1nc(Cc2ccccc2)oc1N1CCOCC1 | -5.23% (inactive)
CC1CCCC(NC(=O)CN2CCN(Cc3ccc(Cl)cc3)C2=O)C1C (stereo unspecified) | -4.51% (inactive)
COc1ccc(CNC(=O)c2cc(=O)c3c(C)cc(C)cc3o2)cc1 | 10.1% (inactive)
O=C(Cn1cc(-c2nnnn2-c2ccc(Cl)cc2)c(=O)c2ccccc21)c1ccccc1 | -5.16% (inactive)
COc1ccc(OC)c(C(=O)c2ccc(C(=O)O)cc2)c1 | 5.22% (inactive)
COCCSc1nnc(NC(=O)CCS(=O)(=O)Cc2ccccc2)s1 | -1.53% (inactive)
CCCc1nc2c(c(=O)c3ccccc3n2C)c(=O)n1-c1cc(C)cc(C)c1 | -0.943% (inactive)
CCn1ccnc1CN(C)Cc1nc(-c2ccc3c(c2)OCO3)no1 | 28.4% (active)
COc1ccc(S(=O)(=O)N2CCOCC2)cc1C(=O)Nc1nc2ccccc2s1 | 8.09% (inactive)
COc1ccc(CCNC(=O)C(=O)NCc2ccccc2C)cc1OC | -2.75% (inactive)
CSCCC(NC(=O)c1cc([N+](=O)[O-])cc([N+](=O)[O-])c1)c1nc2ccccc2[nH]1 (stereo unspecified) | -1.41% (inactive)
Cc1ccc(C)c(NC(=O)c2ccc3nccnc3c2)c1 | 5.91% (inactive)
C/C(=N\NC(=O)c1cc2c(s1)CCC(C)C2)c1cccnc1 (stereo unspecified) | 19.2% (active)
Cc1c(C)c2ccc(OCC(=O)N3CCN(c4cccc(Cl)c4)CC3)cc2oc1=O | -3.72% (inactive)
CC(=O)NC(Cc1c[nH]c2ccccc12)C(=O)NCCc1ccccc1 (stereo unspecified) | -4.02% (inactive)
O=C(COC(=O)c1n[nH]c2ccccc12)NCc1ccccc1 | 7.3% (inactive)
COc1ccc(C(=O)OCC(=O)NC(=O)CCSc2ccccc2)cc1 | 3.82% (inactive)
O=C(Cc1ccc(F)cc1)N/N=C/c1ccc2c(c1)OCO2 | 14.7% (inactive)
CC(=O)c1c(C)[nH]c(C(=O)OCC(=O)Nc2sc3c(c2C#N)CCCC3)c1C | -1.13% (inactive)
COc1cccc(-c2nc(S(=O)(=O)c3ccccc3)c(N3CCOCC3)o2)c1 | -1.61% (inactive)

Structure (SMILES) | max response
Cc1ccc(-c2csc(-c3cc(C)on3)n2)cc1 | 17% (active)
Cc1ccc(NC(=O)CN2CCc3ccccc3C2)cc1C | 18% (inactive)
Cc1ccc(S(=O)(=O)N(C)CC(=O)NC2CCCC2)cc1 | -2.07% (inactive)
Cc1nc(-c2ccccc2)cn2c1nc1ccccc12 | 12.4% (inactive)
CC(=O)CCC(=O)c1ccc2ccccc2c1 | 48.4% (active)
Clc1ccc(C2=CSC3=Nc4cccc5cccc(c45)N23)cc1 | 11.3% (active)
N#C/C(=C/c1ccc(-c2ccccc2[N+](=O)[O-])o1)C(=O)NCCN1CCCCC1 | 2.31% (inactive)
Cc1cnc(NC(=O)C2CCCC2)s1 | 23.2% (active)
CCCn1c(C)cc(C(=O)COC(=O)c2c(C)nn(-c3ccccc3)c2C)c1C | 32.3% (active)
O=C(CN1CCN(c2ccccc2F)CC1)c1ccc2c(c1)OCO2 | 16.8% (active)
COc1ccc(C(=O)Nc2cccnc2)cc1C(=O)Nc1cccnc1 | -0.996% (inactive)
CCOC(=O)C1C/C(=C\C(C)=O)c2cccc(C(F)(F)F)c2O1 (stereo unspecified) | -2.62% (inactive)
Cc1cccc(CSc2ccc(-c3cccs3)nn2)c1 | 35% (active)
CNC(=O)c1c(NC(NC(=O)c2ccco2)C(=O)c2ccc(Cl)cc2)sc2c1CCCC2 (stereo unspecified) | -2.69% (inactive)
Cc1ccc(OCC(=O)Nc2ccc(-c3nnc(-c4ccco4)o3)cc2)cc1 | 28.8% (active)
O=C1CN(c2nc(-c3ccccc3)c3cc(Br)ccc3n2)c2ccccc2N1 | -2.03% (inactive)
O=C(Cc1cccc2ccccc12)Nc1ccc2oc(-c3ccccc3)nc2c1 | 51.7% (active)
COc1ccc(CC(=O)Nc2ccc3c(c2)CCC3)cc1S(=O)(=O)N1CCOCC1 | 1.02% (inactive)
Cc1cc(C)cc(NC(=O)CN2C(=O)c3ccccc3C2=O)c1 | -2.91% (inactive)
Cc1c(Cl)c([N+](=O)[O-])nn1CC(=O)NCCCN1CCOCC1 | -1.84% (inactive)
COc1ccccc1CNS(=O)(=O)CC12CCC(CC1=O)C2(C)C (stereo unspecified) | -1.52% (inactive)
Cc1c(C=O)c2ccccn2c1C(=O)c1ccncc1 | -6.15% (inactive)
NC(=O)c1c(Nc2nc3c(F)cccc3s2)sc2c1CCCC2 | 17.8% (active)
COc1cccc(-c2nc(CS(=O)CC(=O)NCc3ccc(F)cc3)c(C)o2)c1 (stereo unspecified) | -2.32% (inactive)
